Hit rate of the full screen: of about 310,000 compounds, about 14,000 (4.5%) showed an effect of 50% or more. The effect is printed as a negative number. For the sample, strong results were picked, then their nearest neighbours and some compounds at random.
Biological target: human ether-à-go-go-related gene (hERG) potassium channel (human, UniProt Q12809)
Experiment: primary screen, population patch clamp on CHO cells stably expressing hERG; higher = less effect of the substance
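Further: peak tail current of the secondary pulse compared with the same well before compound.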

human ether-à-go-go-related gene (hERG) potassium channel, sequence (Q12809 whole entry, looked up): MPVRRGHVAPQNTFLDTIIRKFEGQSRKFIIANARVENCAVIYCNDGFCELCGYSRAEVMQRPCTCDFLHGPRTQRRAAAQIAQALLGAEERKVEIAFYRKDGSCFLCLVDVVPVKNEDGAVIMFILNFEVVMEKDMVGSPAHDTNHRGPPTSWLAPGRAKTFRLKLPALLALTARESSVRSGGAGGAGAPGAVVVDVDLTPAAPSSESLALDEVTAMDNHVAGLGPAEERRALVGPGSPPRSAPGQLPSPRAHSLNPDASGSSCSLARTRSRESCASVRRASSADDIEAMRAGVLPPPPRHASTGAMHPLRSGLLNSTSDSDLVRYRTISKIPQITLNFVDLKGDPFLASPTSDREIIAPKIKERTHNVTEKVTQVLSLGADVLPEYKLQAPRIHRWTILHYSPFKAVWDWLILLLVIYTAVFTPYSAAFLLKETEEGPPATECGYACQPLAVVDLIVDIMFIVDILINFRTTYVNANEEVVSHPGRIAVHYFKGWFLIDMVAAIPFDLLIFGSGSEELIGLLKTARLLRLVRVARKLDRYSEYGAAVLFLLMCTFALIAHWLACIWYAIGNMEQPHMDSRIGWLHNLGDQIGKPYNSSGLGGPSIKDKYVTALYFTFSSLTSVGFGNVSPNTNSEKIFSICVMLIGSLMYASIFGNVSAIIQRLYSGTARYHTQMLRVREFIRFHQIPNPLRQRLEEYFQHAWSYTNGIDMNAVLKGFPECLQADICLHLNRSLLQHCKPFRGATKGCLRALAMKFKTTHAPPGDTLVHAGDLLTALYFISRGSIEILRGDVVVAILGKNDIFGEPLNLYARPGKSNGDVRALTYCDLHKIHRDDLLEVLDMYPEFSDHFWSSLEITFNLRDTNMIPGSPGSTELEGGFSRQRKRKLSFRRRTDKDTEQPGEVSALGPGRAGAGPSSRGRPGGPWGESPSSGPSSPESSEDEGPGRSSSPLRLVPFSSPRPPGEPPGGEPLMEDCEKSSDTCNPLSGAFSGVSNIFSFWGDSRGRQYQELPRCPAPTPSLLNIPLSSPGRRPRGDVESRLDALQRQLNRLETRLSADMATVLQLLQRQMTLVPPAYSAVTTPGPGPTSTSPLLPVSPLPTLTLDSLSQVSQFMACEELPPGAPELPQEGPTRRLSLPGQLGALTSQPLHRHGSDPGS

| Structure (SMILES) | hERG current change (%, negative = inhibition) at 10uM [%] |
| --- | --- |
| COc1ccc(S(=O)(=O)N2CCOCC2)cc1C(=O)NCC(c1ccco1)N1CCCC1 (centres unmarked) | 3 |
| Cc1cc(C)c2nc(C)cc(Nc3ccc(C(=O)N4CCOCC4)cc3)c2c1 | -43.8 |
| COCC(O)CSc1c([N+](=O)[O-])nc(C)n1Cc1ccc(OC)c([N+](=O)[O-])c1 (centres unmarked) | -2.82 |
| Cn1c(SCC(=O)c2ccccc2)nnc1C1COc2ccccc2O1 (centres unmarked) | -11.9 |
| COCCN1CCC(CNCc2cn[nH]c2-c2ccc(C)c(C)c2)C1 (centres unmarked) | -3.39 |
| CCN(CC(=O)Nc1ccc(S(=O)(=O)N2CCOCC2)cc1)Cc1ccccc1 | -16.5 |
| Cc1ccccc1NC(=O)c1cccc(Cn2cc(Br)c([N+](=O)[O-])n2)c1 | -3.63 |
| O=C(NC1CC1)C1CCN(c2ncnc3c2sc2cccc(F)c23)CC1 | -52 |
| COc1ccc(Cl)cc1Nc1cc(C)nc2ccccc12 | -73 |
| COc1ccc(C(=O)Nc2ccnn2C2CCN(Cc3ccccn3)CC2)cc1 | 5.54 |
| O=C1CC2(CCN(S(=O)(=O)c3ccccc3F)CC2)Oc2ccccc21 | -84.6 |
| CCCCn1c(SCC(=O)Nc2nnc(C)s2)nc2c1c(=O)n(C)c(=O)n2C | -12.4 |
| CN(CC(=O)Nc1cccc(F)c1)C(=O)/C=C/c1ccc(Br)s1 | 13.2 |
| COc1ccc(-c2cc(N)n(CCC#N)n2)c(OC)c1 | 4.12 |
| CCCc1sc(N/N=C/c2ccccn2)nc1-c1ccc(Br)cc1 | 5.39 |
| COc1ccc(CCNC/C=C/c2ccccc2)cc1.Cl | -51.4 |
| Cc1cccc(C(=O)NC2CC3CCCC(C2)N3Cc2ccccc2)c1 (centres unmarked) | -40.9 |
| CCOC(=O)C1=C(C)Nc2ccccc2N=C1NC(=O)c1cccc(S(=O)(=O)NCc2ccccc2)c1 | -19.4 |
| CC(=O)N1CCN(C2=Nc3cccc4cccc2c34)CC1 | -46 |
| CCN1CCc2c(sc(NC(=O)CN3C(=O)c4ccccc4C3=O)c2C(N)=O)C1.Cl | -36.6 |
| CCOC(=O)CNC(=O)c1sc(NC(=O)c2cccc(F)c2)nc1C | -0.522 |
| CC(=O)c1ccc(NC(=O)C2CCCN(C(=O)c3ccc(Cl)cc3)C2)cc1 (centres unmarked) | -29.7 |
| Cc1cccc(CN2CCN(Cc3cccc(-n4cccn4)c3)CC2CCO)n1 (centres unmarked) | -45.7 |
| CC(Oc1cccc(Cl)c1)C(=O)Nc1ccc([N+](=O)[O-])cn1 (centres unmarked) | -62.2 |
| Cc1ccccc1CN(C)CCc1ccccn1.O=C(O)C(=O)O | -7.25 |

| Structure (SMILES) | hERG current change (%, negative = inhibition) at 10uM [%] |
| --- | --- |
| COc1ccc(-c2[nH]ncc2-c2nc(C)cs2)c(O)c1 | 13.5 |
| COc1ccccc1NC(=O)Nc1nc(CC(=O)Nc2ccc(F)cc2)cs1 | -1.25 |
| Cc1cnc(C(=O)OC(C)C(=O)NCc2ccccc2)cn1 (centres unmarked) | 3.99 |
| O=C(O)c1cccc(NC2=Nc3cccc4cccc2c34)c1 | 14.3 |
| Cc1ccc(NC(=O)c2ccc(OCC3CCCO3)cc2)c(C)c1 (centres unmarked) | -9.65 |
| O=S(=O)(c1cccc(C(F)(F)F)c1)N1CCC(c2nc3ccccc3[nH]2)CC1 | 0.277 |
| COc1cc(CNCCSc2nnnn2C)cc(Br)c1OCc1ccc(F)cc1.Cl | -43.9 |
| COc1cccc(-c2ccc(NC(=O)C3CCCN(Cc4ccc(CO)o4)C3)cc2)c1 (centres unmarked) | 2.83 |
| COC(=O)c1ccc(CSc2ccc3nnc(-c4cccc(F)c4)n3n2)o1 | -62 |
| COc1ccc2c(c1)c(C(=O)OCCN(C)C)c(C)n2C.Cl | -1.4 |
| O=C(COc1ccc(Cl)cc1)Nc1ccccc1Cl | 3.26 |
| CCCn1c(CC)nc([N+](=O)[O-])c1S(=O)(=O)c1ccccc1 | -23.8 |
| Cc1cc(C)c(C(CC(=O)c2cccs2)C(C#N)C#N)c(C)c1 (centres unmarked) | -23.9 |
| COc1ccc(-c2onc(C)c2-c2cnn(-c3ccccc3)c2)c(O)c1 | 3.71 |
| COc1ccc(-c2cc(=NC(CC(C)C)C(=O)O)c3cc(C)ccc3o2)cc1 (centres unmarked) | -56.5 |
| O=C1CC(N2CCOCC2)C(=O)N1CCc1ccccc1 (centres unmarked) | 6.86 |
| c1ccc(Cc2nc3ccccc3[nH]2)cc1 | -6.39 |
| Fc1cccc(Cl)c1Cn1nnc(-c2ccc3c(c2)OCO3)n1 | -1.37 |
| Cc1ccc(NC(=O)c2cccc(S(=O)(=O)NCc3ccccc3)c2)nc1 | -50.7 |
| O=C(CSc1nnc2c(n1)[nH]c1ccc(F)cc12)N1CCOCC1 | 5.63 |
| CCCCOc1ccc(NC(=O)C(=O)NCCC2=CCCCC2)cc1 | 2.25 |
| COCCOC(=O)C1=C(C)NC2=C(C(=O)CCC2)C1c1ccc2c(c1)OCO2 (centres unmarked) | -49.6 |
| NC(=O)c1ccc(NC(=O)CN2CCN(Cc3ccccc3)CC2)cc1 | -0.874 |
| CCN1CCN(c2ccc(NC(=O)c3cccc(F)c3)cc2Cl)CC1 | -75.2 |
| COc1ccccc1N1CCN(C2CCC(C)CC2)CC1 (centres unmarked) | 4.87 |

Source: article PMC4336329 (PLoS ONE, 2015)
